# Compound activity: PubChem, National Center for Advancing Translational Sciences (NCATS)
# D2 PAM-1 = HTS Assay for Positive Allosteric Modulators of the Human D2 Dopamine Receptor: Primary Screen for Potentiators; HEK293 T-REx D2, calcium flux, EC20 dopamine potentiation; AID 485347, 2010; 340,000 tested, 0.34% active; potentiation, % at 10 µM;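 active = potentiation over 3 SD above the plate norm, cut at about 30% in these data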; also: 0% is about no effect
# Target sequence (P14416 whole entry, looked up): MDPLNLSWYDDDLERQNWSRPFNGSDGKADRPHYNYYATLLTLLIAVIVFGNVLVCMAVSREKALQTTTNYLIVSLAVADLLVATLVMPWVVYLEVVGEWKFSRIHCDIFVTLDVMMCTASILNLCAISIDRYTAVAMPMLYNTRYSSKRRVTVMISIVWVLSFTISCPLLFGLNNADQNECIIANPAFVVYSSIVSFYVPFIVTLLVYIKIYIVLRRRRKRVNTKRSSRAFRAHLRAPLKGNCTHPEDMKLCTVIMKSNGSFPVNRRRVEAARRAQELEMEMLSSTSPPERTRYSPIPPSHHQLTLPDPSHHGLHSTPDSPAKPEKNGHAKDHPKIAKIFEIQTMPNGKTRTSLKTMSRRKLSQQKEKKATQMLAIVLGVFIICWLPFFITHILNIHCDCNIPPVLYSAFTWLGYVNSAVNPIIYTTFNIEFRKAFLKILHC
#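 Potentiation of an EC20 dopamine calcium response is measured in a force-coupled, tetracycline-inducible Hek293 Trex D2 line. Compound-only kinetic reads over 180 s flag agonists before dopamine addition.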
# D2 antagonist = HTS Assay for Allosteric Antagonists of the Human D2 Dopamine Receptor: Primary Screen for Antagonists | D(2) dopamine receptor (Homo sapiens), P14416 | HEK293 TREx D2 cells, calcium flux, dopamine EC80 | inhibition, % at 10 µM | 340,000 tested, 2% active | AID 485344, 2010; in the data active = inhibition above about 30%; inactive = below that, where a call was filed; also: 0% is about no effect
#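 Cells plated overnight at 30 C with tetracycline; no-wash calcium dye, 30–90 min RT; 10 s baseline; compound pinned; 180 s read; EC80 dopamine added; another 180 s read.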
# D2 ag-1 = Beta-Arrestin HTS for Positive Allosteric Modulators of the Human D2 Dopamine Receptor: Agonists; D(2) dopamine receptor (Homo sapiens), P14416; DiscoveRx PathHunter D2 beta-arrestin, luminescence, 90 min; 100% = 57 uM dopamine signal; activation, % (no concentration beside the values); 360,000 tested, 0.084% active; AID 624465, 2012; in the data active = activation above about 40%
#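 DiscoveRx PathHunter D2 beta-arrestin cells (2,100/well) attached overnight, then compound-stimulated 90 min at 37 C in HBSS/10 mM HEPES/0.1% Tween-20 buffer; beta-galactosidase complementation read by luminescence after 1 h at ambient temperature. Dopamine 57 uM final (EC100) as control.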
# D2 ag-2 = HTS Assay for Allosteric Agonists of the Human D2 Dopamine Receptor: Primary Screen for Agonists; D(2) dopamine receptor (Homo sapiens), P14416; HEK293 T-REx D2 cells, calcium flux agonist mode; activation, % at 2 µM; 340,000 tested, 0.53% active; AID 485358, 2010;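 active = activation over 3 SD above normal in the single-dose calcium agonist read, cut at about 30% in these data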; also: 0% is about no effect
#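 In this primary screen, compounds producing a positive calcium signal within 180 s of addition to tetracycline-induced, force-coupled HEK293 Trex D2 cells are flagged; cells are dye-loaded with a no-wash calcium kit beforehand.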
# D2 PAM-2 = Beta-Arrestin HTS for Positive Allosteric Modulators of the Human D2 Dopamine Receptor: Potentiators; DiscoveRx D2 beta-arrestin cells, luminescence, 90 min; 100% = 57 uM dopamine signal; potentiation, % (test concentration not listed); 360,000 tested, 0.23% active; AID 624464, 2012; in the data active = potentiation above about 50%
#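 PathHunter D2 cells, attached overnight at 37 deg C, received compound in DMSO plus dopamine at EC20 (50 nM final) for 90 min at 37 deg C. Beta-arrestin recruitment was read as luminescence after 1 h with detection reagent at ambient temperature.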
# * hit, by the source's call; / = no result shown. In the library only some 2.4% were active in any assay of this set; here they are far more common.
SMILES,D2 PAM-1,D2 antagonist,D2 ag-1,D2 ag-2,D2 PAM-2
Cc1cccc(NC(=O)C2CCN(S(=O)(=O)c3ccc(F)cc3)CC2)c1C,10,/,/,-1,/
CCCCSCCCNC(=O)c1cn(CC)c2ccc(S(=O)(=O)N(C)C3CCCCC3)cc2c1=O,4,/,/,1,/
CCn1c(Cc2ccccc2)nnc1SCC(=O)Nc1ccccc1O,3,40*,5,-1,2
CCC(C)NS(=O)(=O)c1ccc(NC(=O)c2ccc([N+](=O)[O-])cc2Cl)cc1 (centres undefined),5,37*,-3,-2,-3
Cc1ccccc1NC(=O)/C(C#N)=C/c1ccc(Cl)cc1Cl,5,/,/,/,/
CC1CN(C(=O)Nc2ccc(C(=O)NCc3cccc(F)c3)cc2)c2ccccc2S1 (centres undefined),-9,/,/,0,/
CCn1nc(C)c2c(-c3ccccc3)cc(=O)n(C(C)C(=O)NCc3ccccc3OC)c21 (centres undefined),/,/,/,1,/
Clc1ccccc1OCCN1CCCCC1,-33,44*,-4,1,-37
CCOC(=O)CSc1nc(C)cc(Oc2ccc(=O)n(C)n2)n1,-1,36*,0,0,-4
Cc1nn(C)c2c1c(-c1ccccc1)cc(=O)n2Cc1ccc(F)cc1,-1,/,/,-1,/
O=C(Nc1ccc2nc(SCC(=O)N3CCOCC3)sc2c1)c1ccccc1Cl,-4,/,/,0,/
CC1CCCC(NC(=O)c2cn(C)c3ccc(S(=O)(=O)N4CCCC4)cc3c2=O)C1C (centres undefined),2,31*,/,0,/
O=C(NC1=C(Nc2ccc(Cl)cc2)C(=O)c2ccccc2C1=O)c1ccccc1,1,7,12,-1,51*
CCn1cc(C(=O)NCCCN(C)c2ccccc2)c(=O)c2cc(S(=O)(=O)N(C)C)ccc21,54*,29,-2,43*,-1
CCOC(=O)C1CCN(c2ccccc2CN2CCN(c3ccccc3OCC)CC2)CC1,-18,61*,-15,0,-24
CCc1ccccc1NC(=O)CN1CCCN(Cc2cc(C)ccc2C)S1(=O)=O,-19,/,/,-2,/
CSc1ccc(CCNC(=O)CN2C(=O)COc3ccc(S(=O)(=O)N4CCCC4)cc32)cc1,13,/,/,-1,/
COc1ccc(-c2cc(C(F)(F)F)n3ncc(-c4ccccc4)c3n2)cc1,-10,/,/,0,/
Cc1ccc(-c2noc(CCC(=O)NCc3ccco3)n2)cc1,6,60*,0,0,-1
CCN(CC)CCn1c(NCc2cc(OC)ccc2OC)nc2ccccc21,-34,14,-6,-2,-41
CCn1cc(C(=O)NCCc2ccc(OC)c(OC)c2)c(=O)c2cc(S(=O)(=O)N3CCOCC3)ccc21,6,3,-1,-3,5
Nc1ccc2oc(-c3ccccc3Cl)cc(=O)c2c1O,4,50*,4,0,2
O=C(NN1C(=O)/C(=C/c2cc([N+](=O)[O-])ccc2O)SC1=S)c1ccccc1O,-9,-2,/,1,/
Cc1ccccc1NC(=O)Cc1nc(COC(=O)COc2ccccc2C(C)C)cs1,5,29,-3,2,-1
CCNCCC(=O)N1c2ccccc2Sc2ccc(C(F)(F)F)cc21,-24,73*,-7,9,-17
SMILES,D2 PAM-1,D2 antagonist,D2 ag-1,D2 ag-2,D2 PAM-2
O=C1O/C(=C/c2ccccc2)c2ccccc21,0,-2,2,-1,19
COc1ccc([N+](=O)[O-])cc1NCc1cccnc1,11,-8,-2,-1,-10
O=C(c1cc2c(s1)-c1ccccc1OC2)N1CCc2ccccc2C1,-13,33*,-3,4,-1
O=C1CC(c2nc3ccccc3n2Cc2c(F)cccc2Cl)CN1c1cccc(C(F)(F)F)c1 (centres undefined),-4,/,/,0,/
O=C(c1ccc(Cl)cc1)C1CCN(Cc2ccccc2)CC1,-29,81*,-3,-1,-78
CCOc1ccc(OCCOCCN2CCc3ccccc3C2)cc1,-20,68*,0,13,-45
Cc1ccccc1-c1noc(C23CC4CC(CC(C4)C2)C3)n1,-26,75*,-1,1,-9
CCOc1ccccc1Nc1nc(-c2cccc(Cl)c2)c2c(n1)-c1ccccc1OC2,0,/,/,/,/
COc1cc2[nH]c(C(=O)N3CCN(C)CC3)cc2c(OC)c1OC,8,5,-3,2,-4
COc1ccc(CCNC(=O)c2noc3c2CCCC3)cc1OC,2,42*,-1,0,-13
COc1ccc(OC)c(C2C3CN(C(C)C)CC=C3C(C#N)=C(N)C2(C#N)C#N)c1 (centres undefined),-15,-7,-6,4,-49
COC(=O)C1Sc2[nH]c(=O)sc2C2c3ccccc3OC(=O)C12 (centres undefined),23,-5,2,0,-9
O=C(CSc1nc2cc(C(=O)NC3CCCC3)ccc2c(=O)n1CC1CCCO1)c1cccc(Cl)c1 (centres undefined),-4,/,/,0,/
CCCNC(=O)C1=C(C)C(=O)OC12CCC(C)CC2 (centres undefined),15,-5,-1,0,-1
COc1ccc(OCCCC(=O)Nc2nncs2)cc1,39*,4,1,1,-10
O=C(c1ccc2nc(N3CCCCC3)sc2c1)N1CCN(Cc2ccc3c(c2)OCO3)CC1,-8,8,-5,49*,-1
COc1cc2c(cc1NC(=O)CN1CCN(S(=O)(=O)c3ccc(C)cc3)CC1)oc1ccccc12,-1,42*,-1,0,1
O=C(COC(=O)/C=C/c1ccccc1)Nc1ccccc1Br,-7,40*,-3,-1,-4
CCc1nnc(SC(CC)C(=O)Nc2ccc(OC)c(Cl)c2)c2cc3occc3n12 (centres undefined),3,/,/,-1,/
Cc1cccc(Nc2nc3c(c(=O)n(C)c(=O)n3C)n2Cc2ccccc2)c1,46*,8,-5,-1,-16
